Sampled rows, rich in hits. Any-hit rate of the full collection: about 1.5%.
IL-2 act – qHTS of IL-2 Activators; activation, % (series mostly up to about 46 µM); 360,000 tested, 0.065% active; AID 652025, 2013; IL-2 activation reporter assay, cell-based qHTS; stimulated with anti-CD3/CD4/CD28 beads; in transgenic mouse T cells; in the data active = activation above about 50%; inconclusive = mostly about 30% to 49%; note: 0% is about no effect
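Readout is EGFP and DsRed signal by fluorescent plate cytometry after 18 h at 37 degrees C. Transgenic mouse T cells (750/well) received compound for 60 min before bead stimulation (anti-CD3, anti-CD4, anti-CD28); memory T cells served as non-tolerant control.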
mIDH1 inhibitor – qHTS for Inhibitors of mutant isocitrate dehydrogenase 1 (IDH1): qHTS. Isocitrate dehydrogenase [NADP] cytoplasmic (Homo sapiens), O75874. IDH1-R132H enzyme, NADPH consumption, diaphorase/resazurin fluorescence. Potency, µM (highest dose often 76.6 µM), for inactives: at the top dose activity change, negative = inhibition, actives largely listed as inhibitors. 390,000 tested, 0.093% active; note: potency is the fitted concentration of half-maximal effect; % is set by controls: 0 for no effect and ±100 for the full control effect; nearly all actives have a fitted effect of over 65% in size
Target sequence (O75874 whole entry R132H, stated change not applied): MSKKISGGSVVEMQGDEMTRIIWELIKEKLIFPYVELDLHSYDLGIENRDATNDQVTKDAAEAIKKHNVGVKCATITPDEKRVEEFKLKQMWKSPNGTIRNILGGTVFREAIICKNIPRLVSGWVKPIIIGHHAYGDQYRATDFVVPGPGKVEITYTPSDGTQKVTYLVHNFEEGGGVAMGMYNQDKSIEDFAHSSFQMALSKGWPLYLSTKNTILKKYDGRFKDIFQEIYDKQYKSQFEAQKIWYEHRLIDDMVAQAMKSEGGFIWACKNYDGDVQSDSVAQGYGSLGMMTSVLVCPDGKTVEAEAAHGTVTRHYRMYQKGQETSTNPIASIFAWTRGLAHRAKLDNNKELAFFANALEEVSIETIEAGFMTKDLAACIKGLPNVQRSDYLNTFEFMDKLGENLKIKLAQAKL
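IDH1-R132H (0.5 ug/mL dispensed) in pH 7.5 Tris buffer was preincubated 30 min with compound, then given a substrate mix of 0.016 mM NADPH and 2 mM alpha-KG for 80 min at room temperature; remaining NADPH was read by diaphorase/resazurin fluorescence.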
gsp ag – qHTS for Agonist of gsp, the Etiologic Mutation Responsible for Fibrous Dysplasia/McCune-Albright Syndrome: qHTS | Potency, µM (highest dose often 76.9 µM), for inactives: at the top dose activation (cAMP increase), usual class: activators | 340,000 tested, 0.13% active | AID 624287, 2012 | gsp mutant cells, cAMP HTRF, 30 min; active = well fitted activation curve with a large enough effect; inconclusive = small, poorly fitted or top-dose-only effect, or another doubt; inactive = no such curve, though single readings can be large or run the other way; cell line not stated here;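 note: phosphodiesterase inhibitor Ro 20-1724 added with compounds to block cAMP breakdown; potency is the fitted concentration of half-maximal effect; nearly all actives have a fitted effect of over 60% in size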
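Cells stably selected in G418 were plated at 2000/well, grown 16-24 hr, then given compounds in DMSO with the PDE inhibitor […] (300 uM solution added) for 30 min at 37C; cAMP was read by HTRF.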
gsp antag – qHTS for Antagonists of gsp, the Etiologic Mutation Responsible for Fibrous Dysplasia/McCune-Albright Syndrome: qHTS; gsp-mutant cells, cAMP HTRF, 30 min; Potency, µM (titrated, usually from 76.9 µM), for inactives: at the top dose activity change, negative = inhibition, usual class: inhibitors; 340,000 tested, 0.4% active; calls by dose curve; cell line not stated here;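 note: intracellular cAMP measured with PDE inhibitor Ro 20-1724 present during compound exposure; potency is the fitted concentration of half-maximal effect; % is set by controls: 0 for no effect and ±100 for the full control effect; nearly all actives have a fitted effect of over 65% in size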
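HTRF cAMP measurement after 30 min RT detection following 30 min, 37C compound treatment alongside […] (added as 300 uM solution) in G418-selected cells seeded at 2000/well and grown 16–24 h.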
BRCA1 expr up – qHTS Assay to Identify Small Molecule Activators of BRCA1 Expression; MCF7-BRCA1-FFLuc reporter, luminescence, 48 h; response scale: scaled: vehicle 0%, 10 µM genistein 100%; Potency, µM (top dose mostly 46.1 µM), for the others: at the top dose activation, hits mostly activators; 380,000 tested, 1.1% active; note: potency is the fitted concentration of half-maximal effect; nearly all actives have a fitted effect of over 80% in size
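Cells: MCF7-BRCA1-FFLuc, 2000/well. Exposure: 48 h, 37 °C, 5% CO2. Read: luminescence, 15 min post-substrate. Controls: genistein 10 microM (maximal activation), DMSO (neutral).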
Starred values were filed as active, the others as inactive; ? = inconclusive; . = not tested or not shown; [ ] = another dose, or the depositor's remark. Unless noted, calls come from the whole dose curve; as a rule, active = well fitted curve in the direction sought with a large enough effect; inconclusive = small, poorly fitted or top-dose-only effect, or another doubt; inactive = no such curve, though single readings can be large; an effect the other way counts as inactive or inconclusive.

SMILES	IL-2 act	mIDH1 inhibitor	gsp ag	gsp antag	BRCA1 expr up
c1ccc(-c2nc3ccccc3s2)nc1	-1.2	2.2%	?	9.3%	8.91µM*
N#Cc1ncc(Br)cn1	.	.	.	.	0.0%
O=C(Nc1ccccc1)c1ccc(NC(=O)C2CC2)cc1	0.1	0.1%	-42.2%	9.3%	3.98µM*
O=C(COC(=O)C1(c2ccc(F)cc2)CCCC1)NCc1ccc2c(c1)OCO2	3.1	6.4%	?	-32.6%	-7.8%
O=C(CSc1nnc(-c2ccc(F)cc2)o1)N1CCCCC1	0.0	-5.1%	-27.2%	0.8%	8.91µM*
O=C(Nc1nc(-c2ccc(F)cc2)cs1)c1cccc(N2C(=O)CCC2=O)c1	-3.7	8.3%	-33.6%	?	-28.4%
CCN1C(Br)=CCc2ccccc21	.	.	.	.	15.2%
C[C@H](CO)N1C[C@H](C)[C@H](CN(C)S(=O)(=O)c2ccc(F)cc2)Oc2ncc(Br)cc2C1=O	-0.2	1.6%	?	.	10.0%
CC(=O)N1N=C(c2ccc(C)cc2)CC1c1ccco1 (configuration not stated)	1.0	9.2%	-2.3%	-2.8%	12.6µM*
CNc1cc(C(=O)O)nc2ccccc12	.	.	.	.	-61.2%
C=CC1=CCN(S(=O)(=O)C(C)(C)C)[C@H]1CCO	0.0	0.4%	-9.2%	.	0.0%
CCNC(=O)N1CCN(/[N+]([O-])=N/Oc2ccc([N+](=O)[O-])cc2[N+](=O)[O-])CC1	.	.	.	.	-5.5%
CCOc1ccc(/C=C2\CCC(C3CCCC3)C2=O)cc1OC (configuration not stated)	0.3	0.1%	1.8%	-1.4%	-17.8%
Clc1cccc(Cl)c1CSc1cc2c(nn1)-c1ccccc1CC2	50.7*	5.2%	-32.2%	9.1%	30.2%
Cc1nn(C)c(C)c1CCC(=O)N1CCCC(N2CCN(c3ccc(F)cc3)CC2)C1 (configuration not stated)	-1.9	-10.9%	11.3%	17.0%	5.9%
CC(C)(CN1CCCN(CC(C)(C)C(=O)O)C1=O)C(=O)O	-1.8	-5.2%	-18.6%	.	0.6%
COC(=O)c1cc(-c2ccc(C)cc2)n[nH]1	1.9	-3.5%	-31.2%	3.7%	10µM*
CN1CCN(c2ccccc2NC(=O)c2ccc(-c3cccc([N+](=O)[O-])c3)o2)CC1	0.3	7.3%	7.1%	10.8%	-50.1%
O=c1cc(-c2ccccc2)oc2ccc(O)cc12	-0.7	1.5%	-2.8%	-9.7%	2.82µM*
COc1ccc(C)cc1NC(=O)CN1C(=O)COc2ccc(S(=O)(=O)N3CCCCC3)cc21	-0.3	3.7%	27.6%	-6.2%	-12.9%
COc1cccc(N2CCN(c3ncnc4c3cnn4-c3ccc(C)cc3C)CC2)c1	-5.1	8.6%	2.2%	7.94µM*	-86.8%
Cc1ccc2c(COC(=O)c3n[nH]c4ccccc34)cc(=O)oc2c1	0.2	-3.0%	14.1%	-5.8%	3.16µM*
CCCCNc1c(-c2cccc(-c3cc(C(C)=O)cs3)c2)nc2ccc(C)cn12	-0.7	6.7%	.	35.5µM*	-24.0%
O=C1OC(c2ccccc2)=N/C1=C\N1CCCCC1	-1.7	-1.1%	-52.9%	?	7.94µM*
O=C(/C=C/Nc1ccccc1)c1ccc(Oc2ncccn2)cc1	2.6	1.9%	-71.8%	-0.6%	3.55µM*
SMILES	IL-2 act	mIDH1 inhibitor	gsp ag	gsp antag	BRCA1 expr up
CC(=O)Nc1nc(COc2ccc3ccccc3c2)cs1	-2.7	1.9%	2.1%	?	42.6%[1.84 µM]
CCOc1ccc(S(=O)(=O)NCc2ccc(Cl)cc2)c2cccnc12	0.3	3.2%	-27.4%	-9.7%	-31.9%
N=C1/C(=C/c2ccc(OCc3ccccc3)cc2)C(=O)N=C2SC(CC(=O)N3CCOCC3)=NN12	1.0	11.5%	1.3%	1.3%	14.1µM*
Nc1nc(N)c2c(Oc3ccc(F)cc3)cccc2n1	.	.	.	.	-7.3%
CCCCCCCCCCCCCCCCOC(=O)N1CCN(/[N+]([O-])=N/Oc2ccc([N+](=O)[O-])cc2[N+](C)=O)CC1	.	.	.	.	-4.8%
COc1ccc2c(c1)c1c(c(=O)n(Cc3ccccc3)c(=O)n1CC(=O)Nc1c(C)cccc1C)n2C	.	18.1%	.	.	3.1%
Cc1ccccc1-c1noc(C23CC4CC(CC(C4)C2)C3)n1	1.1	5.3%	13.5%	-4.9%	0.1%[1.84 µM]
Cc1ccc(SCn2nnc3ccccc3c2=O)c(C)c1	0.6	8.5%	-0.6%[15.4 µM]	-8.5%	12.6µM*
COc1cc(-c2nc(-c3ccccn3)no2)cc(OC)c1OC	0.8	7.0%	-43.3%	12.7%	7.94µM*
COc1ccc(CC(=O)NCC(c2ccc(Cl)cc2)N2CCOCC2)cc1 (configuration not stated)	.	4.3%	.	.	.
CC(=O)Nc1ccc(NC(=O)c2ccc3c(c2)CCN3S(=O)(=O)c2ccc(Cl)cc2)cc1	.	-15.3%	.	.	.
C(=Nc1cnc2ccccc2c1)c1cccnc1	.	.	.	.	0.0%
CCOC(=O)c1cccc(NC(=O)CCc2nnc3ccc(N4CCCCC4)nn23)c1	-1.4	-13.1%	35.5µM*	-9.9%	4.5%
Cc1ccc(OCC(=O)N2CCc3ccccc3C2)c(Br)c1	-0.4	1.5%	-0.2%	-13.4%	12.6µM*
O=C(Nc1ccc(Nc2ccccc2)cc1)c1ccc(Cl)cc1Cl	4.4	4.7%	1.6%[15.4 µM]	-18.5%	0.0%
CCC(=O)N1CCN(c2nc(CC)nc3sc4c(c23)CCCC4)CC1	0.0	-12.8%	25.0%[15.4 µM]	20µM*	-7.5%
COC(=O)N1N=C(c2ccccc2)CC1(O)C(F)(F)F (configuration not stated)	-1.3	-0.5%	4.2%	-2.8%	11.2µM*
O=C(O)c1ccc(N=Nc2c(O)[nH]c3ccc(Br)cc23)cc1	1.9	4.3%	11.1%	-4.8%	5.62µM*
Nc1ccc2c(c1)C(=O)N(c1ccc3ccccc3c1)C2=O	.	.	.	.	11.2µM*
COc1ccc(C(=O)Nc2ccc(Nc3ccccc3)cc2)cc1[N+](=O)[O-]	0.5	-10.7%	-10.6%	28.2µM*	-40.4%
CCNc1nc(N2CCCN(C)CC2)nc2cc(OC)c(OC)cc12	.	.	.	.	-16.7%
COc1ccc(CC(=O)NCc2nc3cccnc3n2Cc2ccc(F)cc2)cc1OC	.	6.3%	.	.	.
O=C(Cc1ccc(S(=O)(=O)N2CCOCC2)s1)Nc1nc2c(s1)CCCC2	0.5	6.7%	-37.7%	7.94µM*	-6.1%
Cc1ccc2[nH]c(SCC(=O)N3CCOCC3)nc2c1C	-0.1	4.8%	1.2%	-2.4%	8.91µM*
Cc1nnc2c3ccccc3c(Cl)nn12	-0.1	-2.0%	25.1µM*	5.2%	-28.1%
c1ccc(SCc2nc3ccccc3s2)nc1	-2.3	-5.9%	27.9%	6.0%	3.16µM*

Screening results (PubChem)
